Reference: PubChem BioAssay (NCATS)
The source made the active and inactive calls. Entries that show only a call come without a potency. Calls follow the shape of the dose curve; as a rule, active = well fitted curve in the direction sought with a large enough effect; inconclusive = small, poorly fitted or top-dose-only effect, or another doubt; inactive = no such curve, though single readings can be large or run the other way.

Assay: qHTS for ATAD5 Agonist screened against the NCATS CANVASS Library (AID 1347367);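 also: luciferase reporter driven by ATAD5 which rises upon DNA damage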
Conditions: HEK293T ATAD5-luciferase reporter, luminescence, 16 h; series mostly up to 46.1 µM
Text: Natural products and their derivatives continue to be wellsprings of nascent therapeutic potential. However, many laboratories have limited resources for biological evaluation, leaving their previously isolated or synthesized compounds largely or completely untested. To address this issue, the Canvass library of natural products was assembled (https://tripod.nih.gov/canvass), in collaboration with academic and industry researchers, for quantitative high-throughput screening (qHTS) across a diverse set of cell-based and biochemical assays. The pure (>85% purity by liquid chromatography/mass spectrometry [LC/MS]) Canvass library of 346 natural products were submitted by 45 academic laboratories and companies around the world. We collected pure natural products to circumvent deconvolution and structure elucidation due to time and resource limitations. The library was formatted into 1536-well plates and evaluated in 50 qHTS (in an 11-pnt concentration series) bioassays with broad scope of disease-relevant mechanisms. The resulting data set from 50 different assays was then systematically analyzed to identify overall trends and specific natural products with interesting biological activities. Reported herein are the results of each individual qHTS and their corresponding assay protocol. Human ATAD5 is a biomarker for identifying gentoxic compounds because ATAD5 protein levels increase post-transcriptionally in response to DNA damage. A cell-based assay is used to detect DNA damage inducers and genotoxic compounds as well. The assay is based upon a luciferase reporter gene under control of ATAD5 that has been stably integrated into HEK 293T cells. Luminescence intensity is proportional to ATAD5 expression. National Center for Advancing Translational Sciences (NCATS), Rockville, MD National Institute of Health (NIH), Bethesda, Maryland
ATAD5 Agonist assay protocol: 1. In a 1536 well, tissue culture treated white solid bottom plates (Greiner Bio-One North America), 5 uL of HEK293T-ATAD5 cell solution (2000 cells / well) was dispensed using the Multidrop Combi dispenser (Thermo Fisher Scientific). 2. The assay plates were incubated for 5hr at 37C, 5% CO2 to allow the cells to acclimate and attach. 3. Controls and compounds were pin transferred (~23 nL volume) to the assay plates via Wako Pin-tool (Wako Automation, Richmond VA) equipped with a 1536 pin head. The compounds were transferred to columns 5-48 resulting in a final concentration ranging from 0.6nM to 92uM. Methyl methanesulfonate (MMS) was used as a control in various concentrations (columns 1: dose response, column2: 0.7mM, and column3: 0.6mM). DMSO (0.46% final concentration was used as a negative control. 4. The assay plates were further incubated in the dark at 37C, 5% CO2 for 16hr. 5. To measure cell viability, 1uL of CellTiter-Fluor (Promega) reagent was then added to the assay plates (column 1-48, rows 1-32). The assay plates were incubated in the dark for 1hr at 37C, 5% CO2. 6. A first readout of fluorescence signal was acquired via the ViewLux (PerkinElmer) plate reader using filter sets for AFC (380-400nmEx/505Em) and 1 second exposure setting. 7. To measure ATAD5 activation, 4uL of Amplite (AAT Bioquest) reagent was then added to the assay plates (column 1-48, rows 1-32). The assay plates were further incubated in the dark at room temperature for 30min. 8. A second readout of luminescence signal was acquired via the ViewLux plate reader using a clear emission filter, 10 second exposure setting. Fox JT1, et al. High-throughput genotoxicity assay identifies antioxidants as inducers of DNA damage response and cell death. Proc Natl Acad Sci U S A. 2012 Apr 3;109(14):5423-8.
Potency is read from the fitted curve at half-maximal effect.

SMILES	Potency
CCC(=O)CCCCC[C@@H]1NC(=O)[C@H]2CCCCN2C(=O)[C@H]([C@@H](C)CC)NC(=O)[C@H](Cc2cn(OC)c3ccccc23)NC1=O	1860 nM (active)
CCCCC[C@@H]1OC(=O)[C@@H](C)N(C)C(=O)[C@H](CCCCC)OC(=O)C(C)N(C)C(=O)[C@H](CCCCC)OC(=O)[C@@H](C)N(C)C(=O)[C@H](CCCCC)OC(=O)C(C)N(C)C1=O (stereo not given in full)	inactive
CC=C1CN(C=O)[C@H]2C[C@@H]1[C@@H](C(=O)OC)[C@@]13CCOC21Nc1ccccc13 (stereo not given in full)	inactive
CCN1C[C@]2(C)CC[C@@H](O)[C@]34C1[C@H](C[C@H]23)C12CCC(CC14)[C@](O)(CO)[C@H]2O (stereo not given in full)	inactive
CC[N@@+]1([O-])C[C@]2(C)CC[C@@H](O)[C@@]34C5C[C@H]6CC[C@@]5(C(C[C@H]23)C41)[C@H](O)[C@@]6(O)CO (stereo not given in full)	inactive
COc1ccc2c3c([nH]c2c1)C(C)=NCC3	inactive
CNCCc1ccccc1	inactive
CN(C)Cc1c[nH]c2ccccc12	inactive
C[C@]12CC(O)C3[C@@H](CCC4C[C@@H](O)CC[C@@]43CO)[C@@]1(O)CCC2C1=CC(=O)OC1 (stereo not given in full)	inactive
CO[C@@H](/C=C/CC/C=C/C(=O)O)[C@@H](O)[C@H](C)/C=C(\C)[C@@H](O)[C@H](C)C(=O)CCCC1CC(=O)NC(=O)C1	inactive
CN1C(=O)[C@]23CC4C(C)(C)[C@@]5(C[C@@]41CN2CC[C@@]3(C)O)C(=O)Nc1c5ccc2c1OC=CC(C)(C)O2 (stereo not given in full)	inactive
CC1=CC(=O)C2=C(C)C[C@H](O)[C@@H]3[C@H](OC(=O)[C@@H]3C)[C@@H]12	inactive
COC(=O)C1=C2Nc3ccccc3[C@@]23CCN2CC(C(C)=O)C1C[C@H]23 (stereo not given in full)	inactive
C/C=C1/CN2CC[C@]34C(=Nc5ccccc53)[C@@H]2C[C@@H]1[C@H]4C(=O)OC	inactive
CO[C@H](c1ccccc1)[C@H]1NC(=O)C(C)NC(=O)C(C[C@@H](C)CO)N(C)C(=O)[C@@H](C(O)c2cn(C(C)(C)C3CO3)c3ccccc23)NC(=O)C(C(C)C=C(C)C)NC(=O)C(CC(C)C)N(C)C(=O)C(C(C)C)NC1=O (stereo not given in full)	inactive
CCCC[C@@H]1CC[C@H]2CCCC(CCC)N12 (stereo not given in full)	inactive
C=C1[C@@H](C)[C@H]2[C@H](Cc3ccccc3)NC(=O)[C@]23OC(=O)/C=C/[C@H](O)CCC[C@@H](C)C/C=C/[C@H]3[C@@H]1O	inactive
CNCCc1c[nH]c2ccccc12	inactive
COc1ccc(C23Oc4cc(OC)cc(OC)c4[C@](O)([C@H](c4ccccc4)C2C(=O)NCCCCNC(=O)c2ccccc2)[C@@H]3O)cc1 (stereo not given in full)	inactive
CC[C@@H]1CN2CC[C@@]3(O)C(=Nc4cccc(OC)c43)[C@@H]2C[C@@H]1/C(=C\OC)C(=O)OC	inactive
NCCc1ccccc1	inactive
CCC[C@H]1CC[C@H]2[C@H](C)CCC[C@H]2N1	inactive
CNCCc1ccc(O)cc1	inactive
CCN1C[C@]2(C)CC[C@H](O)[C@]34C1C(C[C@H]23)[C@@]12CC[C@H](CC14)[C@](O)(COC(=O)c1ccc(OC)c(OC)c1)[C@H]2O (stereo not given in full)	inactive
COc1ccc2c(c1)[nH]c1c(C)nccc12	inactive
CO[C@@H](/C=C/CC/C=C/C(=O)O)[C@@H](O)[C@H](C)[C@@H](O)/C(C)=C/[C@H](C)C(=O)CCCC1CC(=O)NC(=O)C1	inactive
O=C(c1ccccc1O)c1[nH]c(Cl)c(Cl)c1-n1c(C(=O)c2ccccc2O)cc(Cl)c1Cl	inactive
CC(=O)N[C@H]1CCN2CCC[C@H]12	inactive
CC1=CC2CC[C@@H]3[C@@H](C)C[C@H](C)[C@@H](C1)N23 (stereo not given in full)	inactive
c1ccc2c3c([nH]c2c1)CNCC3	inactive
